Reference: PubChem BioAssay (Tox21)
Records with an inconclusive call do not appear. Where a call stands in place of a potency, no number is given. Unmarked numbers belong to inactive results. Active and inactive are the calls of the source. Calls follow the shape of the dose curve; as a rule, active = well fitted cell-killing curve with a large enough effect in the repeat runs; inconclusive = weak or mixed curves, or effect the other way; inactive = flat fitted curve, though single readings scatter.

Experiment: qHTS RealTime-Glo MT Cell Viability Assay in HEK293 cells - 0 hour (AID 1224880); also: nearly all actives have a fitted effect of over 45% in size; as to activity change, negative = cytotoxicity: top concentration of the series differs between compounds
Conditions: RealTime-Glo luminescence; series mostly up to 76.8 µM
Excerpt: U.S. Tox21 Program National Center for Advancing Translational Sciences [NCATS] NIH Chemical Genomics Center [NCGC] U.S. Environmental Protection Agency [EPA] National Institutes of Environmental Health Sciences [NIEHS] National Toxicology Program [NTP] U.S. Food and Drug Administration [FDA] Tox21 Assay Overview: Measure of cell viability is critical in the cell-base assay. Analysis of cell viability is necessary for the characterization of cell responses to cytotoxic drugs and environmental stress. A RealTime-Glo MT Cell Viability Assay to monitor cell viability in real time of continues cell culture during 40 hours of compound treatment was used to screen Tox21 10K library compounds in Hek293 cells. The RealTime-Glo MT Cell Viability Assay is a nonlytic, homogeneous, bioluminescent method to measure cell viability in real time using a simple, plate-based method. The assay involves adding NanoLuc luciferase and a cell-permeant prosubstrate to cells in culture. Viable cells reduce the proprietary prosubstrate to generate a substrate for NanoLuc luciferase. This substrate diffuses from cells into the surrounding culture medium, where it is rapidly used by the NanoLuc Enzyme to produce a luminescent signal. The signal correlates with the number of viable cells, making the assay well suited for cytotoxicity studies.
Tox21 Assay Protocol Summary: The mixture of Hek293 cell suspension and reagents were dispensed at 600cells/6 ul/well in 1536-well tissue culture treated black solid bottom plates using a Multidrop dispenser. After the assay plates were incubated at a 37 C/5% CO2 incubator for 5 hours, 23 nL of compounds dissolved in DMSO, positive and negative controls was transferred to the assay plate by a pintool work station. The plates were incubated at 37 C for 40 hours. The luminescence intensity were measured at 0h, 8h, 16h, 24h, 32h and 40h time points using ViewLux plate reader during compound treatment.
Potency is read from the fitted curve at half-maximal effect.

SMILES | Potency | activity change, negative = cytotoxicity
O=C(O)CC(=O)C(=O)O | inactive | 
COc1ccc(C(=O)c2ccc(OC)cc2O)c(O)c1 | inactive | 
CCCCCCCCCCCCCCOS(=O)(=O)O | inactive | 
C=C(C)C(=O)OCC | inactive | 
CCCCC(CC)COC(=O)COc1ccc(Cl)cc1Cl (stereo not given) | inactive | 
O=C(O)CNCC(=O)O |  | -1.51% [at 6.97 µM]
CCCCCCCCCCCCN1CCCCCC1=O | inactive | 
CCCC(=O)Nc1ccc(O)c(C(C)=O)c1 | inactive | 
CC1=CC=C(C(C)C)CC1 | inactive | 
C/C(=C(\CCOP(=O)(O)O)SC(=O)c1ccccc1)N(C=O)Cc1cnc(C)nc1N |  | 2.7% [at 6.97 µM]
O=C(OCCCCCCOC(=O)c1ccccc1)c1ccccc1 | inactive | 
O=C(O)C1(C(=O)Nc2ccc(Cl)cc2Cl)CC1 | inactive | 
Cc1[nH]c(C)c(Cl)c(=O)c1Cl |  | 7.46% [at 15.8 µM]
O=C1OC(=O)C2C3C=CC(C3)C12 (stereo not given) | inactive | 
CCCCCCCC#N | inactive | 
CCCCC | inactive | 
O=[N+]([O-])c1cccc(S(=O)(=O)O)c1 | inactive | 
O=C(Nc1ccc(S(=O)(=O)N2CCOCC2)cc1)c1cc(Cl)ccc1NS(=O)(=O)c1ccc(Cl)s1 | 10.7 µM (active) | 
CNC(=O)CN(CCN(CCN(CC(=O)[O-])CC(=O)NC)CC(=O)[O-])CC(=O)[O-].O.[Gd+3] | inactive | 
Nc1cc(C(=O)O)c(O)c(S(=O)(=O)O)c1 | inactive | 

SMILES | Potency | activity change, negative = cytotoxicity
Nc1ncn([C@H]2C[C@H](O)[C@@H](CO)O2)c(=O)n1 | inactive | 
CCc1cc(C2=C(C(=O)O)N(c3ccccc3C(F)(F)F)S(=O)(=O)c3ccccc32)cc2c1OCO2 | 43.1 µM (active) | 
CC(CSC(=O)c1ccccc1)C(=O)N1C[C@@H](Sc2ccccc2)C[C@H]1C(=O)O (stereo not given in full) |  | -6.47% [at 15.8 µM]
COc1cc2nc(Cl)nc(N)c2cc1OC | inactive | 
O=C1[C@H]2CCCC[C@H]2C(=O)N1CCCCN1CCN(c2nsc3ccccc23)CC1 | inactive | 
CCCCCCCCCc1ccc(OCCOCCO)cc1 | inactive | 
NC(=O)C(c1ccccc1)(c1ccccc1)[C@@H]1CCN(CCc2ccc3c(c2)CCO3)C1 | inactive | 
N=c1ccn2c(n1)O[C@H]1[C@H](O)[C@@H](CO)O[C@H]12 | inactive | 
CCC(C)c1cc(C(C)(C)C)c(O)c(C(C)(C)C)c1 (stereo not given) | inactive | 
CCCCc1ncc(/C=C(\Cc2cccs2)C(=O)O)n1Cc1ccc(C(=O)O)cc1 | inactive | 
C/C=C/C(=O)CC |  | 9.44% [at 15.8 µM]
C=CC1CC2C=CC1C2 (stereo not given) | inactive | 
COc1cccc(N(C)C(=S)Oc2ccc3c(c2)CCCC3)n1 | inactive | 
CCn1cc(C(=O)O)c(=O)c2cnc(N3CCNCC3)nc21 | inactive | 
COc1ccc(C(=O)N2CCN(CC(=O)N3CCOCC3)CC2)cc1 | inactive | 
CC[N+]1(CC)CCC(=C(c2ccccc2)c2ccccc2)C1C (stereo not given) | inactive | 
CCOC(=O)c1cccnc1 | inactive | 
CCCCCCCCCCO[C@@H]1O[C@H](CO)[C@@H](O)[C@H](O)[C@H]1O | inactive | 
NC(N)=NCCC[C@H](N)C(=O)O |  | 14% [at 6.97 µM]
CN1CCC(N(Cc2cccs2)c2ccccc2)CC1 | inactive | 
